Data on one compound can be found in PubChem BioAssay AID588351 (The Scripps Research Institute Molecular Screening Center, 2011).

The structures appear in SMILES notation. Screen size: about 1,900 compounds; about 1,600 (84%) were called active.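 The calls were made as follows: active = mean activation above a set limit taken from the primary screen (cut at about 8% in these data); inactive = the rest.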 The set was probably picked from earlier hits. These entries were drawn from the full list.

The assay can be described thus: FXN GAA850 promoter activators in reporter cells, confirmation, cell-based, luminescence, HEK293 lucGAA850, triplicate (AID 588351).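 Also: 0% = DMSO wells and 100% = 10 µM SAHA wells.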 As to conditions: HEK293 lucGAA850 FXN promoter luciferase reporter, 24 h; at 6 µM; stronger effect = higher value. Background: Reporter assays use an easily measured gene product as a stand-in for the process of interest.
`CC(C)(C)c1ccc(OC(=O)N2CCCCC2)cc1`: the activation was 35% (active).
